# Rows were chosen to be rich in hits. Some 18% of all compounds tested hit in one or more screens of this group.
# TDP1 cell CPT – growth inhibition of DT40 Tdp1-/-;hTDP1 cells with camptothecin (screen for TDP1 inhibitors) | chicken DT40 Tdp1-/-;hTDP1 cells + 20 nM CPT, ATP luminescence, 48 h | Potency, µM (top dose mostly 46.2 µM), hits mostly inhibitors | hit rate 12% among 420,000 | AID 686979; note: nearly all actives have a fitted effect of over 55% in size
#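 Chicken DT40 Tdp1-/- cells complemented with human TDP1, 400 cells/well, exposed to compounds plus 20 nM camptothecin for at least 48 h at 37 C; viability read as ATP content by CellTiter-Glo luminescence.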
# IL1B secr inh – inflammasome signaling inhibition, IL-1 beta readout. THP-1 LPS/ATP IL-1B secretion, AlphaLISA, 16 h; stronger effect = lower value. activity change, % at 57.5 µM. hit rate 4.7% among 360,000. AID 743279; in the data active = activity change below about -50%; inconclusive = mostly about -30% to -49%
#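 THP-1 cells pretreated 1 hr with compounds (up to 57.5 uM final), then stimulated with LPS (250 ng/mL final) plus ATP (1.25 mM final); secreted IL-1B measured by AlphaLISA after 16 hr, decreased signal indicating inhibition.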
# DT40 TDP1 no CPT – qHTS for Inhibitors of human tyrosyl-DNA phosphodiesterase 1 (TDP1): qHTS in cells in absence of CPT; DT40 Tdp1-/- hTDP1 cells, no CPT, ATP luminescence, 48 h; hit rate 15% among 420,000; Potency, µM (highest dose often 46.2 µM), most hits filed as inhibitors; AID 686978, 2013; note: nearly all actives have a fitted effect of over 55% in size
#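 DT40 Tdp1-/-;hTDP1 cells, no CPT (DMSO vehicle only), 400 cells/well; compounds pin-transferred; ≥48 hr, 37 °C; CellTiter-Glo 30 min RT dark, luminescence read.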
# TDP1 inh – inhibitors of human tyrosyl-DNA phosphodiesterase TDP1; Potency, µM (titrated, usually from 130 µM), hits mostly inhibitors; Q9NUW8; recombinant TDP1, AlphaScreen DNA substrate cleavage; hit rate 0.28% among 350,000; note: nearly all actives have a fitted effect of over 40% in size
# Target sequence (Q9NUW8 whole entry, looked up): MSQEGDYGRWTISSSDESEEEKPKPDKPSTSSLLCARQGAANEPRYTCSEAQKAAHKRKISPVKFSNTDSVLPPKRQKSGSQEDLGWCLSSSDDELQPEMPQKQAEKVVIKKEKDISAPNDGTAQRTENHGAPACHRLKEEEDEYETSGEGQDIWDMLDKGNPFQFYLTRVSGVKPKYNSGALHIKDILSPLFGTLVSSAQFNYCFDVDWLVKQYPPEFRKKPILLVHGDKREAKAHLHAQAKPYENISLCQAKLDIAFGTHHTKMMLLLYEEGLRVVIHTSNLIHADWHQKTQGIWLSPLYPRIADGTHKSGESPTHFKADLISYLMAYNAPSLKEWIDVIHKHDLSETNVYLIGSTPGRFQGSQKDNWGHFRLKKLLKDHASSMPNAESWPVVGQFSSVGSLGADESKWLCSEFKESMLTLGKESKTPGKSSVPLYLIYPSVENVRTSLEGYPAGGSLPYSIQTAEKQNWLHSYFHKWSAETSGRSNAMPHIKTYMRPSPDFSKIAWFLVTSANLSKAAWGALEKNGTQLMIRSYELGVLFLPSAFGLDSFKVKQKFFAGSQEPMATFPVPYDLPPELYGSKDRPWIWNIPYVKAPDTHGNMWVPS
#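 Recombinant E. coli-expressed Tdp1 (1 nM) preincubated with compound 15 min at RT, then 5'-biotin/3'-phosphotyrosine-FITC DNA substrate (15 nM) added for 5 min. AlphaScreen beads (10 ug/ml) added, 10 min RT; tyrosine-FITC cleavage read as signal loss.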
# TGFb inhibitor – blocks TGF-b signaling. HepG2 CAGA-GFP TGF-b/SMAD3 reporter, GFP fluorescence, 18 h; TGF-beta stimulated, 500 pg/mL final. Potency, µM (titrated, usually from 46.1 µM), usual class: inhibitors. hit rate 1.2% among 410,000. AID 588855; note: nearly all actives have a fitted effect of over 65% in size
#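 Per well, imaged GFP fluorescence of HEPG2 CAGA-GFP cells gives the signal; cells get compound, then TGF-beta (500 pg/mL final), 18 h at 37 degrees C; %Activity versus -TGF-beta and +DMSO controls.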
# HepG2 viability – HepG2 cytotoxicity, counter-screen for TGF-b inhibitors; hit rate 0.76% among 410,000; Potency, µM (top dose mostly 46.1 µM), usual class: cytotoxic; HepG2 CAGA-GFP viability, ATP luminescence, 18 h
#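 HepG2 CAGA-GFP cells (1000/well, DMEM with 1% FBS) received compound, then TGF-beta at 500 pg/mL final, and were incubated 18 hours at 37 degrees C. Viability was read by CellTiter-Glo luminescence. Media-only wells were set as complete cell-killing and DMSO as no toxicity.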
# Hits are given with their value; n = inactive; u = inconclusive; x = no result given; [ ] = dose if it differs, or a comment. Unless noted, calls come from the whole dose curve; as a rule, active = well fitted curve in the direction sought with a large enough effect; inconclusive = small, poorly fitted or top-dose-only effect, or another doubt; inactive = no such curve, though single readings can be large; an effect the other way counts as inactive or inconclusive.
SMILES,TDP1 cell CPT,IL1B secr inh,DT40 TDP1 no CPT,TDP1 inh,TGFb inhibitor,HepG2 viability
COc1ccc(-c2nnc(SCC(=O)c3ccc[nH]3)o2)cc1,n,n,n,n,n,n
Cc1ccc(NC(=O)CN(C)C(=O)c2ccc(NS(=O)(=O)c3ccc4[nH]c(=O)[nH]c4c3)cc2)cc1,n,n,n,n,n,n
COC(=O)[C@@]12CCCN1[C@H](c1ccc(-c3ccc(OC)cc3)c(OC)c1)[C@H]1C(=O)N(C)C(=O)[C@H]12,u,n,u,n,n,n
CCOCC(O)CNc1ccccc1 (stereo not given),n,n,n,n,n,n
CC(=O)c1cc(-c2ccccc2)[nH]c1N1CCOCC1,n,n,n,n,n,n
C1=CC2CC1CC2CNCc1ccco1 (stereo not given),n,n,n,n,n,n
Cc1ccc(/C=N/n2c(-c3cccnc3)n[nH]c2=S)s1,n,-54,n,n,n,n
CC(=O)c1c(C)[nH]c(C(=O)CSc2nnc(-c3ccco3)o2)c1C,u,n,14.6µM,n,n,n
Cc1ccc(Nc2nnc(SCc3cc(=O)n4ccsc4n3)s2)c(C)c1,n,n,u,n,u,n
O=C(NCc1ccc(F)cc1)C(=O)NCC1CCCN1S(=O)(=O)c1ccccc1 (stereo not given),n,n,u,x,n,n
CC(=O)c1ccccc1NC(=O)C1CCCN(C(=O)c2ccc(Cl)cc2)C1 (stereo not given),u,n,u,n,n,n
Cc1cccc(NC(=O)CSc2nnnn2-c2ccc3c(c2)OCCO3)n1,u,n,u,n,u,n
COc1ccc(N2CCCC2)c(NC(=O)c2ccc(Br)o2)c1,u,n,u,n,n,n
Cc1cc(N)n2nc(C)c(-c3ccc(Cl)cc3)c2n1,u,n,u,n,n,n
O=C(CC1SC(=O)N(c2ccccc2)C1=O)Nc1ccccc1 (stereo not given),16.4µM,n,n,n,n,n
CC1CC(C)CN(S(=O)(=O)c2cccc3nsnc23)C1 (stereo not given),u,n,u,n,n,n
CCN(C(=O)CN1CCCCC1C)c1c(N)n(Cc2ccccc2)c(=O)[nH]c1=O (stereo not given),n,n,n,n,n,n
COc1cccc(S(=O)(=O)Nc2ccc3c(c2)[C@@H]2C[C@@H](CC(=O)NCc4ccc(Cl)cc4)O[C@@H](CO)[C@@H]2O3)c1,18.4µM,n,16.4µM,x,u,n
CCOc1ccc(-c2c(C)nn3c(C)c(C(=O)Nc4cc(C)cc(C)c4)cnc23)cc1OCC,u,x,u,n,n,n
COC(=O)c1c(-c2ccc(SC)cc2)sc2ccc(OC)cc12,u,n,n,n,n,n
COc1cc([C@H]2c3[nH]c4ccccc4c3C[C@H]3C(=O)N4[C@@H](c5cc(OC)c(OC)c(OC)c5)c5[nH]c6ccccc6c5C[C@H]4C(=O)N23)cc(OC)c1OC,4.6µM,n,2.9µM,n,u,14µM
CCOc1ccc(NC(=O)CSc2nnc(-c3ccncc3)n2-c2ccccc2)cc1,n,x,n,n,n,n
CC(=O)Nc1ccc(/C=C/c2ccnc3ccccc23)cc1[N+](=O)[O-],1.4µM,x,u,x,n,n
Cc1ccc(-c2nc3ccccc3[nH]2)cc1NC(=O)/C=C/c1ccco1,u,u,16µM,n,n,n
Cc1cc(C(C)(C)C)oc1C(=O)N(CC(=O)NC1CCCC1)c1c(C)cccc1C,12µM,n,5.2µM,n,u,16µM
SMILES,TDP1 cell CPT,IL1B secr inh,DT40 TDP1 no CPT,TDP1 inh,TGFb inhibitor,HepG2 viability
CCCN1C(=O)c2ccccc2NC1c1ccc(Br)cc1 (stereo not given),n,-51,u,x,n,n
O=C(NCc1ccccc1)c1ccc2c(=O)[nH]c3c(C(=O)NCC4CCCO4)sc(=S)n3c2c1 (stereo not given),n,n,u,n,n,n
CC1=C(C(=O)Nc2ccc(Cl)cc2)C(c2ccccc2C)n2ncc(C(=O)Nc3ccc(C)cc3)c2N1 (stereo not given),7.3µM,x,7.3µM,n,u,n
Cc1noc2ncnc(N3CCCC(C(=O)Nc4cc(F)ccc4F)C3)c12 (stereo not given),13µM,x,12µM,n,n,n
O=C(CSc1nnc(CN2CCCCC2)n1-c1ccccc1)c1ccc2c(c1)OCO2,u,n,21µM,n,u,n
CCc1cc(=O)oc2c(C)c(OCC(=O)NCCCN3CCCC3=O)ccc12,n,u,n,n,n,n
CC1(OC(=O)C2CCCC2)C(=O)C=C2C=C(c3ccsc3)N(Cc3ccccc3)C=C2C1=O (stereo not given),u,n,18µM,n[21 µM],n,n
COc1ccc(Cl)cc1NC(=O)c1c(NCc2cccnc2)sc2c1CCC(C)C2 (stereo not given),3.7µM,x,4.6µM,n,8.9µM,10µM
Cc1cc(C[n+]2cc(Cl)ccc2N)c2ncccc2c1,n,-76,u,n,n,n
CCOc1cc(CNCCSc2nnnn2-c2ccccc2)cc(Cl)c1OC,u,x,21µM,n,n,n
Cc1cccc(Cn2c(CN3CCC(C(=O)NC(C)C)CC3)cc3ccccc32)c1,u,x,23µM,n,u,n
Cc1ccc(S(=O)(=O)N2CCCCC2CCNC(=O)C(=O)NCc2cccnc2)cc1 (stereo not given),20.6µM,n,18.4µM,n,n,n

# From PubChem BioAssay
